Hits are enriched below; roughly 3.4% of the tested compounds scored in any of these assays.
Shn3 inh set2 = Schnurri-3 reporter inhibition in Clone20 osteoblasts; inhibition, % at 12.5 µM; Clone20 osteoblast Shn3 3'UTR firefly luciferase, 24 h; 0.52% of 360,000 active;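 active = mean inhibition of at least 75% with every replicate also reaching 75%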;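 also: 0% = median of neutral control wells and 100% = pilot-screen positive control compound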
LMP1 NFkB inh = reduces LMP1-driven NF-kappaB luciferase signal. inhibition, % at 12.5 µM. AID 504558. LMP1-induced NF-kappaB luciferase reporter cells, luminescence. 0.69% of 350,000 active; in the data active = inhibition above about 41%;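 also: 0% = neutral control wells and 100% = reference inhibitor control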
TROY signal inh = TROY signaling inhibition; inhibition, % at 10 µM; Q293 LMP1-TROYcd NF-kB luciferase reporter, 4 h; 0.98% of 360,000 active;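 active = compounds whose plate-normalised and pattern-corrected inhibition of the luciferase reporter signal at the single screening dose is 50% or more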
TRPM1 prom inh = reduces MITF-dependent TRPM1 promoter luciferase signal; SK-MEL-5 TRPM1 promoter luciferase, 24 h; inhibition, % at 12.5 µM; 0.83% of 330,000 active; AID 488899;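 active = mean inhibition across replicates of 60% or more, whatever share of single replicates reaches that level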
HIF-2a block = inhibitors of HIF-2a; 786-0 RCC cells HIF-2a reporter, luciferase luminescence, overnight; AID 624352; inhibition, % at 18.8 µM; 0.72% of 360,000 active;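 active = inhibition of the luminescence signal of 40% or more relative to plate controls, in a single-dose primary screen at 18.75 µM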
TWEAK-Fn14 inh = inhibitors of TWEAK-Fn14 interaction signaling; inhibition, % at 10 µM; 2% of 360,000 active; TWEAK-stimulated Fn14 reporter cells, luciferase luminescence, 8 h; AID 1159606; in the data active = inhibition above about 50%
Numbers without * were called inactive; / = no result shown.

SMILES	Shn3 inh set2	LMP1 NFkB inh	TROY signal inh	TRPM1 prom inh	HIF-2a block	TWEAK-Fn14 inh
COc1ccc(C2=NO[C@@H]3C(=O)N(C4CCCCC4)C(=O)[C@H]23)cc1OC	-8	0	25	2	10	7
O=C(CCN1C(=O)/C(=C/c2ccc3c(c2)OCO3)SC1=S)Nc1ccccc1	8	-32	-8	-14	11	-85
Cc1ccc(SCC(=O)NC2CCS(=O)(=O)C2)cc1C (stereo unspecified)	1	4	-33	-3	1	2
COc1ccc(NC(=O)c2ccc(-n3cnnn3)cc2)c([N+](=O)[O-])c1	-8	-5	-2	3	1	11
CN(C)c1ccc(C=NNC(=O)c2cccc3ccccc23)c(Cl)c1	9	74*	-6	6	-21	-19
Cc1ccc(S(=O)(=O)Nc2ccc(Cl)cc2)cc1NC(=O)c1cc2c(s1)CCCC2	8	-6	62*	16	8	72*
CCOc1ccccc1N1CCN(C(=O)c2ccc3nc(N)sc3c2)CC1	17	0	-5	-10	4	-6
Cc1cc(C(=O)CSc2nnc(-c3cccs3)n2Cc2ccccc2)c(C)n1C	4	-1	-17	5	-11	11
CCOC(=O)c1cn2nc(N3CCCCC3)ccc2n1	30	59*	71*	16	-81	89*
CCN1CCN(Cc2ccc(NC(=O)c3ccc(C)c(NC(=O)c4nccn4C)c3)cc2C(F)(F)F)CC1	16	47*	-1	4	6	-49
Cc1ccc(S(=O)(=O)Nc2ccc(NC(=O)c3cccs3)cc2)cc1	7	-6	2	-10	14	-42
COc1ccc(C(=O)NCCCNC(=O)c2cc3ccccc3[nH]2)cc1OC	-1	75*	16	13	17	-3
COc1ccc(-c2cnc(NCc3cc4c(cc3[N+](=O)[O-])OCO4)n2C)cc1	17	66*	-20	2	5	6
O=C(N/N=C/c1cc(Br)ccc1O)c1ccncc1	81	-2	-2	76*	-1	-19
Cc1cc(C)c2c(c1)/C(=C/C(=O)c1ccc(Br)s1)C(=O)N2	50	27	11	59	4	36
Cc1cnc(C(=O)OCC(=O)Nc2ccc(Oc3ccccc3)cc2)cn1	-30	6	24	-7	-12	11
C=C(C)C(O)CC/C(C)=C/Cc1c(O)ccc(C(=O)/C=C/c2ccc(O)cc2)c1O (stereo unspecified)	26	-12	65*	24	11	34
COc1ccc(OC)c(-c2c3cc(O)c(=O)cc-3oc3cc(O)c(O)cc23)c1	0	31	11	32	7	74*
C#CCN(C[C@@H]1[C@@H](OC(=O)NC2CC2)[C@@H](OC(=O)NC2CC2)CN(C(=O)OC(C)C)N1C(=O)OC(C)C)S(=O)(=O)c1ccc(C)cc1	-9	-23	8	/	20	3
COCCNC(=O)CN(C(=O)CCC(=O)Nc1ccccn1)c1cc(C)ccc1C	-38	-3	0	7	18	2
O=C(CNc1cccc2ccccc12)N/N=C/c1ccc([N+](=O)[O-])cc1	0	-14	-1	14	-2	82*
Nc1c(S(=O)(=O)c2ccccc2)c2nc3ccccc3nc2n1C1CC1	-1	-3	-10	-4	18	3
Cc1ccc(NC(=O)CN2CCCC2)cc1	-2	-4	2	10	-11	14
O=C(Cn1nnc(-c2ccc(F)cc2)n1)N1CCCCC1	-7	-3	2	-3	-15	2
O=C(Nc1ccccc1N1CCN(C(=O)c2ccc(Cl)cc2)CC1)c1cc2ccccc2o1	-1	-18	-26	12	-6	21
O=C(Nc1ccc2c(c1)OCCO2)c1ccc2nccnc2c1	-45	8	-32	-44	-194	70*
COc1ccccc1-n1cc([C@@H]2C[C@H]3CN(c4ccccc4)C(=O)[C@]34CCCN24)cn1	97*	60*	40	46	-54	80*
Cc1ccc(NC2CCCN(C(=O)C3CCCCC3)C2)cc1C (stereo unspecified)	10	-9	-21	7	4	69*
CC12CCC(=O)C=C1CCC1C2C(=O)CC2(C)C1CC[C@]2(O)C(=O)CO (stereo partly specified)	7	2	5	-2	11	78*

Compound activity: PubChem, several laboratories
